Consider 13 compounds from PubChem BioAssay.

Test [1] relates to Plasmodium falciparum Sir2 (PF13_0152, Sir2A). Nature of the test: Plasmodium falciparum Sir2A binding compounds – biochemical, small-molecule microarray, 635 nm fluorescence, primary screen (AID 1098).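 Further: score merges spot fluorescence intensity with its signal-to-noise ratio.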 To be noted: fluorescence 635 nm, higher = more signal.
The nature of test [2]: probe aDKK1 binding to arrayed compounds – biochemical, biotinylated probe, 635/667 nm fluorescence, primary screen (AID 1099).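 Further: score merges 667nm spot fluorescence with signal to noise across triplicate slides; reference of the scale not given here.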 Conditions: small-molecule microarray, higher = more signal.
The nature of test [3]: probe aCHRDL2 binding to arrayed compounds – biochemical, biotinylated probe, 635/667 nm fluorescence, primary screen (AID 1100). Conditions: small-molecule microarray, higher = more signal.
A short description of test [4]: change in splice reporter luminescence, either direction, cell-based, HEK293, spliceosome inhibition project, primary screen (AID 1101).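 Further: HEK293 cells carrying a splicing-competent luciferase reporter gene; test concentration not given here.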 To be noted: HEK293 splicing luciferase reporter, 24 h, higher = more signal, called active from +8 up or from −8 down.
Test [5] has as its target Fibroblast growth factor 10 (Homo sapiens) (UniProt O15520). The test can be described thus: compounds binding fibroblast growth factor 10 – biochemical, small-molecule microarray, 635 nm fluorescence, primary screen (AID 1102). To be noted: FGF10 binding, fluorescence 635 nm, higher = more signal.
Test [6] concerns glycogen synthase kinase-3 (GSK3A per assay name; protocol says GSK3B). Nature of the test: compounds binding glycogen synthase kinase-3 – biochemical, small-molecule microarray, 635 nm fluorescence, GSK3A, primary screen (AID 1103). Further: the record names both GSK3A and GSK3B. To be noted: fluorescence 635 nm, higher = more signal.
The target of test [7] is Epidermal growth factor receptor (Homo sapiens) (UniProt P00533). Nature of the test: compounds binding epidermal growth factor receptor – biochemical, small-molecule microarray, 635 nm fluorescence, primary screen (AID 1104).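 Further: score merges 667 nm emission intensity with spot signal to noise over triplicate slides.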 Conditions: EGFR binding, higher = more signal.
Sequence of Epidermal growth factor receptor (Homo sapiens) (P00533 whole entry, looked up): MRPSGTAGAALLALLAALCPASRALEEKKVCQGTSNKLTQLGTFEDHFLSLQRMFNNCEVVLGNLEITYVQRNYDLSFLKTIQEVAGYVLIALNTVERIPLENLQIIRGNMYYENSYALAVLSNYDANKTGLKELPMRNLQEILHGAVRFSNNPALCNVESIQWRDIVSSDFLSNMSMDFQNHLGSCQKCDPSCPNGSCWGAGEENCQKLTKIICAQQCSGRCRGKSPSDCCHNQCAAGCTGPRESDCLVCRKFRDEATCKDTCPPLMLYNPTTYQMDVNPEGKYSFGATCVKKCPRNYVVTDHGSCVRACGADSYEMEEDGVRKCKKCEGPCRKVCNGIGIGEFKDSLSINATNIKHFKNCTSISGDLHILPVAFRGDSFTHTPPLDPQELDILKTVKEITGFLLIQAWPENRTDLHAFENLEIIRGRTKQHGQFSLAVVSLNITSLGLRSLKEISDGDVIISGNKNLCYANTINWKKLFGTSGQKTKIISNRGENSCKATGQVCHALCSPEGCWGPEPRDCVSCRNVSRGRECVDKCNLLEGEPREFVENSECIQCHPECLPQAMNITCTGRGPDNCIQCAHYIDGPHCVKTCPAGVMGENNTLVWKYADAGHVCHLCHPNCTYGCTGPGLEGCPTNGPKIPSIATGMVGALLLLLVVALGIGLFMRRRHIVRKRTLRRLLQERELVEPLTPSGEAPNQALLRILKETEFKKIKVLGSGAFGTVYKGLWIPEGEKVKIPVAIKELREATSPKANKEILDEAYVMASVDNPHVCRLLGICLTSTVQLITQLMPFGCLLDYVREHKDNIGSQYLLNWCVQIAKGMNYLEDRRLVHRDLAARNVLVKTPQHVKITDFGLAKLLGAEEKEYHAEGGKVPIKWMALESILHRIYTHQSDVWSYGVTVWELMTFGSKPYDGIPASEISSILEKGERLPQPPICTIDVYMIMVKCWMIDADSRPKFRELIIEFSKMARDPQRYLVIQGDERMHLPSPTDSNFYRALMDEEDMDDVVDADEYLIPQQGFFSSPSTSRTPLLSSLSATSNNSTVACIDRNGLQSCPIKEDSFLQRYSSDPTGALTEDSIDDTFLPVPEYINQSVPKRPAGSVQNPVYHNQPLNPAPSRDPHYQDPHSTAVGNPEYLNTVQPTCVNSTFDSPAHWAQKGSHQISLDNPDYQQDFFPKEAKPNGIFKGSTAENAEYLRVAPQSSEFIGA
In test [8] the target is Follistatin-related protein 3 (Homo sapiens) (UniProt O95633). Nature of the test: compounds binding follistatin-related protein 3 – biochemical, small-molecule microarray, 635 nm fluorescence, primary screen (AID 1105).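 Further: score merges emission near 667 nm and signal to noise per printed spot across three slides.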 Conditions: FSTL3 binding, higher = more signal.
Sequence of Follistatin-related protein 3 (Homo sapiens) (O95633 whole entry, looked up): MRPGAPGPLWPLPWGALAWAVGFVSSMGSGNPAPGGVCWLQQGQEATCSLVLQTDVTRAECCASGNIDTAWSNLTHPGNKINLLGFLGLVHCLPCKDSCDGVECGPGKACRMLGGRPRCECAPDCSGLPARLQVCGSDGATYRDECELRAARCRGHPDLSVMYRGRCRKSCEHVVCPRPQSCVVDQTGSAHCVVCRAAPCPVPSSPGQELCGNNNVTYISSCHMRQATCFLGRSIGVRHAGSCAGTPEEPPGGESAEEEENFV
Test [9] concerns the target Dickkopf-related protein 1 (Homo sapiens) (UniProt O94907). Nature of the test: small molecules binding DKK1 protein – biochemical, small-molecule microarray, 635 nm fluorescence scan, primary screen (AID 1106).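 Further: score merges emission near 667 nm with signal to noise over three replicate slides.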 Conditions: higher = more signal.
Test [10] relates to Inhibin beta A chain (activin A). The test can be described thus: small molecules binding activin A – biochemical, small-molecule microarray, 635 nm fluorescence scan, primary screen (AID 1107).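 Further: mouse activin A protein probed at 4.33 µg/mL on printed slides; score merges bound-protein fluorescence near 667 nm with spot signal-to-noise.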 Conditions: INHBA, higher = more signal.

Calls of active or inactive are those of the source.

Sequence of Fibroblast growth factor 10 (Homo sapiens) (O15520 whole entry, looked up): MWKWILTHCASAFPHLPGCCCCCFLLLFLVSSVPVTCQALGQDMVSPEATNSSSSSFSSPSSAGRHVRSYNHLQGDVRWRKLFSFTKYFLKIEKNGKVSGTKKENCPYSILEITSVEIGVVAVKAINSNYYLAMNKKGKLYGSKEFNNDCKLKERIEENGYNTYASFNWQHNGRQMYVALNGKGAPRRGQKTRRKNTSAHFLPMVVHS
Sequence of Dickkopf-related protein 1 (Homo sapiens) (O94907 whole entry, looked up): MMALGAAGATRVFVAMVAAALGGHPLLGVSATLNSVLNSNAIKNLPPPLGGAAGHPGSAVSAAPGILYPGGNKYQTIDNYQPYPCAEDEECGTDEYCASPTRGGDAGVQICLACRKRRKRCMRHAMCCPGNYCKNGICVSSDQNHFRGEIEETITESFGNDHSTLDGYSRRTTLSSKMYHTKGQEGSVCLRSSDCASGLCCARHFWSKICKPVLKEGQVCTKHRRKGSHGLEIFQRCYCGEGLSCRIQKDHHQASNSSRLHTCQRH

For the compound `CO[C@@H]1COC(=O)[C@H](CCSC)NC(=O)CC=C[C@@H](C)COC(=O)[C@@H]2CCCN2C(=O)CC=C[C@H]1C`, the composite z-score in test [1] is 0.275; in test [2] it was -0.337; in [3], -0.584; in [5] it was 0.779; in [6], 0.745; in test [7] it was 0.898. Further, the composite z-score is 0.909 in test [8], 1.01 in test [9] and 0.4 in [10]. In test [4], the z-score is -0.595 (inactive).

As for `CCOC(=O)[C@H](CC(C)C)NC(=O)CCC1CC(OC(=O)NCc2ccc3c(c2)OCO3)CC2(CCCC(COC(=O)NCCc3ccc(Cl)cc3)O2)O1` (stereo not given in full), the composite z-score in test [1] was 0.193; in test [2], -0.0218; in test [3], -0.514; in test [5] it was 0.525; in test [6], 0.293; in [7], 0.199. In addition, the composite z-score turned out to be 0.829 in test [8], 0.96 in test [9] and 0.101 in test [10]. The z-score in test [4] was 0.0274 (inactive).

With `CCN1C(=O)[C@H]2[C@H]3[C@H](O)[C@H](O)CC(=NO[C@H](C)c4cn([C@H](CO)Cc5ccccc5)nn4)[C@@H]3CC[C@H]2C1=O`, the composite z-score in test [1] was 0.955; in test [2], 0.245; in test [3] it was -0.681; in test [5], 0.869; in test [6], 0.978; in test [7], 0.587. For the same compound, the composite z-score was 1.05 in [8], 0.553 in test [9] and -0.802 in [10]. In addition, in [4], the z-score was -0.05 (inactive).

For the compound `CC(C)[C@@H](OCc1ccccc1)[C@H](C)CON=C1[C@H]2CCn3c(=O)n(-c4ccccc4)c(=O)n3[C@H]2[C@H](O)[C@@H]2O[C@H]12`, the composite z-score in test [1] was 0.552; in test [2] it was -0.0364; in test [3] it was -0.562; in test [5] it was 0.785; in [6], 0.227; in test [7] it was 0.329. The results for the composite z-score in [8], in test [9] and in test [10] were 0.0089, 1.24 and 0.236, respectively. In test [4], the z-score is 3.43 (inactive).

Take `C=CC[C@@H]1C=C[C@H](ON=CC[C@@H]2C=C[C@H](OC(C)=O)[C@@H](COC(C)=O)O2)[C@@H](CO)O1`: the composite z-score in [1] was 1.01; in [2], 0.182; in [3], -0.293; in test [5], 0.262; in test [6], 0.765; in [7], 0.661. The composite z-score in [8] worked out at 1.17; in [9], 0.764; in test [10], 0.211. Also, the z-score in test [4] was 0.743 (inactive).

As for `O=C1C[C@@H](O)[C@@H](O)[C@@H]2[C@@H]3C(=O)N(C4CCCCC4)C(=O)[C@@H]3CC[C@@H]12`, the composite z-score in test [1] was 0.607; in test [2] it was -0.28; in test [3] it was -0.504; in test [5], 1.11; in [6] it was 0.235; in [7], 0.613. The figures for the composite z-score in test [8], in test [9] and in test [10] were 0.59, 0.555 and -0.156, respectively. The z-score in test [4] was 0.602 (inactive).

For the compound `COC(=O)[C@@H]1CC[C@H](C)[C@@H](c2ccc(Br)cc2)N1C[C@@H](O)CN=[N+]=[N-]`, the composite z-score in test [1] is 0.0292; in test [2] it was -0.0196; in test [3], -0.304; in [5] it was 0.189; in test [6], 0.078; in [7] it was 0.532. Also, the composite z-score is 0.0985 in test [8], 0.356 in [9] and -0.28 in [10]. Also, the z-score in test [4] is -1.34 (inactive).

As to `COc1ccc(COC(=O)NN=C2C[C@@H](O)[C@@H](O)[C@@H]3[C@@H]4C(=O)N(c5cccc(Oc6ccccc6)c5)C(=O)[C@@H]4CC[C@H]23)cc1`, the composite z-score in test [1] is 0.328; in test [2], 0.543; in test [3], 1.2; in [5] it was -0.0908; in test [6], -0.944; in [7], -0.479. The composite z-score is -0.226 in [8], -0.767 in [9] and 0.212 in [10]. Moreover, the z-score in test [4] is -1.27 (inactive).

Regarding `C=CC[C@@H]1C=C[C@H](ON=C[C@@H](NS(=O)(=O)c2ccc(C)cc2)[C@H](C)C=CCC(=O)OC)[C@@H](CO)O1`, the composite z-score in test [1] was 0.296; in [2], -0.353; in test [3], -0.642; in test [5], 0.0083; in [6] it was -0.0166; in [7] it was 0.516. Also, the composite z-score was determined as 0.566 in test [8], 0.619 in test [9] and 1.15 in test [10]. The z-score in test [4] was 0.463 (inactive).

As for `C[C@H]1CC[C@H]2C(=O)O[C@H](CO)CN2[C@@H]1c1ccc(Br)cc1`, the composite z-score in [1] is -0.233; in [2] it was -0.198; in test [3], -0.372; in [5], -0.111; in test [6], -0.348; in test [7] it was 0.0844. For the same compound, the composite z-score is -0.378 in [8], -0.106 in [9] and 0.829 in [10]. The z-score in [4] was -0.202 (inactive).

Regarding `CCN1C(C)=C(C(=O)OC)[C@@H](c2ccccc2)N2C(=O)[C@](O)(C(=O)OC)CC(C(C)=O)=C12`, the composite z-score in [1] was -0.166; in test [2], -0.324; in test [3] it was -0.745; in test [5], 0.302; in test [6], 0.489; in test [7], 0.633. Also, the values for the composite z-score in test [8], in test [9] and in [10] were 0.557, 0.514 and 0.423, respectively. Further, the z-score in test [4] was 0.15 (inactive).

For the compound `CC(C)CON=C1C[C@@H](O)[C@@H](O)[C@@H]2[C@@H]3C(=O)N(Cc4ccc5c(c4)OCO5)C(=O)[C@@H]3CC[C@@H]12`, the composite z-score in [1] was 0.409; in test [2], -0.218; in test [3], -0.208; in test [5], 0.0677; in test [6], -0.315; in test [7], -0.203. In addition, the composite z-score in test [8] is -0.0661; in test [9], -0.337; in test [10], -0.0043. In addition, the z-score in test [4] was 0.0483 (inactive).

With `CC(CCC(=O)OC[C@H]1O[C@H](C#Cc2ccccc2)C=C[C@@H]1Oc1ccc(C)cc1)=NOC[C@@H](C)[C@H](OCc1ccccc1)C(C)C`, the composite z-score in [1] is -1.11; in [2], -0.247; in test [3], -0.506; in test [5] it was -0.434; in test [6], -1.3; in [7] it was -1.05. In addition, the composite z-score in [8] is -1.09; in test [9] it was -0.613; in test [10], 0.211. Further, the z-score in test [4] was 0.371 (inactive).
